Measurements taken from article doi:10.1101/2025.02.07.636106.

Target: Sodium/potassium-transporting ATPase subunit beta-3 (UniProt P54709)
Test: cross-link between two proteins; co-fractionation; cross-linking mass spectrometry

Substance: Sodium/potassium-transporting ATPase subunit alpha-1, P05023
- listed as a hit: yes
